Compound activity (PubChem BioAssay)
A selection: hits, their analogues and other compounds. The true share with any hit is near 17%.
TGFb SMAD3 inh: qHTS for Inhibitors of TGF-b | 410,000 compounds, 1.2% hits | Potency, µM (doses to about 46.1 µM), for inactives: top-dose activity, negative = inhibition, hits mostly inhibitors | HepG2 CAGA-GFP TGF-b/SMAD3 reporter, GFP fluorescence, 18 h; TGF-beta stimulated, 500 pg/mL final; also: % is scaled to controls: 0 for no effect and ±100 for the full control effect; nearly all actives have a fitted effect of over 65% in size
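GFP signal (ex488/em500-530) from TGF-beta-stimulated HEPG2 CAGA-GFP cells, 500 pg/mL final, 18 h at 37 degrees C in DMEM plus 1% FBS, normalized to unstimulated and DMSO-stimulated controls.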
ATXN2 expr inh: Primary qHTS for Inhibitors of ATXN expression; AID 1745845, 2022; HEK-293 ATXN2-luciferase reporter, luminescence, 24 h; Potency, µM (series often up to 57 µM), for inactives: at the top dose activity change, negative = inhibition, usual class: inhibitors; 360,000 compounds, 0.72% hits; also: % is scaled to controls: 0 for no effect and ±100 for the full control effect; nearly all actives have a fitted effect of over 55% in size
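qHTS (up to 57 uM final) was run with 24 h compound exposure of reporter cells at 37 °C. Each well was multiplexed: SteadyGlo luminescence measured ATXN2-luciferase expression after a fluorogenic Gly-Phe-AFC viability readout (25 uM final).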
TDP1 cell CPT: qHTS for Inhibitors of human tyrosyl-DNA phosphodiesterase 1 (TDP1): qHTS in cells in presence of CPT | chicken DT40 Tdp1-/-;hTDP1 cells + 20 nM CPT, ATP luminescence, 48 h | Potency, µM (doses to about 46.2 µM), inactives show at the top dose activity change, negative = growth inhibition, usual class: inhibitors | 420,000 compounds, 12% hits | AID 686979, 2013; also: % is scaled to controls: 0 for no effect and ±100 for the full control effect; nearly all actives have a fitted effect of over 55% in size
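Chicken DT40 Tdp1-/- cells complemented with human TDP1, 400 cells/well, exposed to compounds plus 20 nM camptothecin for at least 48 h at 37 C; viability read as ATP content by CellTiter-Glo luminescence.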
HepG2 viability: qHTS for Inhibitors of TGF-b: Cytotox Counterscreen | HepG2 CAGA-GFP viability, ATP luminescence, 18 h | Potency, µM (doses to about 46.1 µM), without a hit: at the top dose activity change, negative = cytotoxicity, hits mostly cytotoxic | 410,000 compounds, 0.76% hits
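HepG2 CAGA-GFP cells (1000/well, DMEM with 1% FBS) received compound, then TGF-beta at 500 pg/mL final, and were incubated 18 hours at 37 degrees C. Viability was read by CellTiter-Glo luminescence. Media-only wells were set as complete cell-killing and DMSO as no toxicity.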
ATXN viability: Viability Counterscreen for Primary qHTS for Inhibitors of ATXN expression. 400,000 compounds, 0.49% hits. AID 651635, 2014. S2 cells (HEK-293 line with an ATXN2-luciferase reporter) viability, CellTiter-Fluor protease fluorescence, 24 h. Potency, µM (titrated, usually from 56.7 µM), actives largely listed as cytotoxic; also: nearly all actives have a fitted effect of over 40% in size
TDP1 cell noCPT: qHTS for Inhibitors of human tyrosyl-DNA phosphodiesterase 1 (TDP1): qHTS in cells in absence of CPT; DT40 Tdp1-/- hTDP1 cells, no CPT, ATP luminescence, 48 h; Potency, µM (highest dose often 46.2 µM), without a hit: top-dose activity change, negative = growth inhibition, most hits filed as inhibitors; 420,000 compounds, 15% hits; AID 686978, 2013; also: % is scaled to controls: 0 for no effect and ±100 for the full control effect; nearly all actives have a fitted effect of over 55% in size
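Chicken DT40 Tdp1-/- cells stably complemented with human TDP1 were seeded at 400 cells/well with DMSO in place of 20 nM camptothecin. After compound pinning, cells grew at least 48 hr at 37 °C; viability read by CellTiter-Glo luminescence.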
* hit, by the source's call. Calls follow the shape of the dose curve; as a rule, active = well fitted curve in the direction sought with a large enough effect; inconclusive = small, poorly fitted or top-dose-only effect, or another doubt; inactive = no such curve, though single readings can be large; an effect the other way counts as inactive or inconclusive. Potency is read from the fitted curve at half-maximal effect.

COCOCCn1cc(CN2CCS(=O)(=O)N(Cc3ccc(-c4ccc(OC)cc4)cc3)C(C(C)C)C2=O)nn1 (centres undefined) was read as TGFb SMAD3 inh -0.4%, ATXN2 expr inh -27.7%, TDP1 cell CPT 14.6µM*, HepG2 viability -20.2%, ATXN viability inactive and TDP1 cell noCPT 16.4µM*.
`COc1ccc2[nH]c3c(=O)n(Cc4ccc(C(=O)N5CCC(C(N)=O)CC5)cc4)c(=S)[nH]c3c2c1` gave TGFb SMAD3 inh 3.4%, TDP1 cell CPT inconclusive, HepG2 viability 15.0%, ATXN viability inconclusive and TDP1 cell noCPT 29.1µM*.
For CN(C(=S)Nc1ccc(SC(F)F)cc1)C(c1ccccc1)c1ccccc1 the results were TGFb SMAD3 inh inconclusive, TDP1 cell CPT inconclusive, HepG2 viability -39.9%, ATXN viability inactive and TDP1 cell noCPT inconclusive.
Screening CCC(=O)NC(C)c1cc(Cl)c2cccnc2c1O (centres undefined) returned TGFb SMAD3 inh 1.78µM*, ATXN2 expr inh 8.91µM*, HepG2 viability -57.8% and ATXN viability inconclusive.
`COc1ccc(C=O)cc1COc1ccc([N+](=O)[O-])c(C)c1` gave TGFb SMAD3 inh 0.0%, ATXN2 expr inh 6.2%, TDP1 cell CPT 16.4µM*, HepG2 viability -8.8%, ATXN viability inactive and TDP1 cell noCPT 20.6µM*.
COC(=O)c1cc(S(=O)(=O)NCc2cccc(OC)c2)cn1C was read as TGFb SMAD3 inh 0.8%, ATXN2 expr inh -0.7%, TDP1 cell CPT -28.9%, HepG2 viability -1.2%, ATXN viability inactive and TDP1 cell noCPT -2.4%.
Screening C[C@H](NC(=O)c1nc[nH]c1C(=O)NCc1ccc(CNC(=O)OC(C)(C)C)cc1)c1ccccc1 returned TGFb SMAD3 inh inconclusive, ATXN2 expr inh inconclusive, TDP1 cell CPT inconclusive, HepG2 viability -5.8%, ATXN viability inconclusive and TDP1 cell noCPT inconclusive.
`CCC(=O)Nc1nc2c(OC)ccc(OC)c2s1` gave TGFb SMAD3 inh -7.9%, ATXN2 expr inh -1.0%, TDP1 cell CPT 2.4%, HepG2 viability -16.6%, ATXN viability inactive and TDP1 cell noCPT -8.0%.
For O=C(Nc1ccc(N2CCCC2)cc1)C(Cl)c1ccccc1 (centres undefined) the results were TGFb SMAD3 inh -15.6%, ATXN2 expr inh 10.3%, TDP1 cell CPT 8.2µM*, HepG2 viability -30.1%, ATXN viability inconclusive and TDP1 cell noCPT 13µM*.
Cc1ccc(C)c(Cn2nnc(C(=O)NCc3ccccc3)c2N)c1 was read as TGFb SMAD3 inh 0.5%, ATXN2 expr inh -1.7%, TDP1 cell CPT -15.9%, HepG2 viability 0.7%, ATXN viability inactive and TDP1 cell noCPT inconclusive.
Cc1ccc(NC(=O)CN(C)C(=O)CSc2nnc(C)s2)cc1 was read as TGFb SMAD3 inh 0.0%, ATXN2 expr inh -12.8%, TDP1 cell CPT 1.3%, HepG2 viability 1.9%, ATXN viability inconclusive and TDP1 cell noCPT -4.1%.
For Cc1nc2ccccn2c1CN(C)C(=O)C1CCC(=O)N(CCc2cccc(F)c2)C1 (centres undefined) the results were TGFb SMAD3 inh -0.6%, ATXN2 expr inh 6.0%, TDP1 cell CPT -12.8%, HepG2 viability -16.0%, ATXN viability inactive and TDP1 cell noCPT 16.0%.
Screening Cc1ccc([C@H]2C[C@@H](n3cc(C4CC4)nn3)[C@H](O)CN2C(=O)C2CCCCC2)cc1 returned TGFb SMAD3 inh 13.3%, ATXN2 expr inh 1.1%, TDP1 cell CPT -13.8%, HepG2 viability 3.4%, ATXN viability inactive and TDP1 cell noCPT -11.0%.
O=C(COC(=O)c1cnc(Cl)c(Cl)c1)Nc1ccc(S(=O)(=O)N2CCCC2)cc1 was read as TGFb SMAD3 inh -13.3%, TDP1 cell CPT -15.5%, HepG2 viability -2.6%, ATXN viability inactive and TDP1 cell noCPT -2.9%.
For COc1ccc(Cl)cc1NC(=O)c1oc2ccc(S(=O)(=O)N3CCCCC3)cc2c1C the results were TGFb SMAD3 inh -22.6%, ATXN2 expr inh -5.3%, TDP1 cell CPT 12.4%, HepG2 viability -12.2%, ATXN viability inactive and TDP1 cell noCPT -0.5%.
CC(=O)Nc1ccc(S(=O)(=O)Nc2cc(C)cn(Cc3ccccc3)c2=O)cc1 was read as TGFb SMAD3 inh 18.9%, ATXN2 expr inh -23.9%, TDP1 cell CPT inconclusive, HepG2 viability 9.8%, ATXN viability inactive and TDP1 cell noCPT 7.31µM*.
For CN(CC(=O)Nc1ccc(Cl)cc1)C(=O)CCc1nc2sc3c(c2c(=O)[nH]1)CCCC3 the results were TGFb SMAD3 inh -12.7%, ATXN2 expr inh inconclusive, TDP1 cell CPT inconclusive, HepG2 viability -41.1%, ATXN viability inconclusive and TDP1 cell noCPT inconclusive.
Cc1cc(C)nc(NC(N)=NC2CCCCC2)n1 was read as TGFb SMAD3 inh -8.0%, ATXN2 expr inh -11.3%, TDP1 cell CPT 14.6µM*, HepG2 viability -30.1%, ATXN viability inactive and TDP1 cell noCPT 11.6µM*.
For COc1cccc(C2/C(=C(/O)c3cnn(-c4ccccc4)c3C)C(=O)C(=O)N2CCN(C)C)c1 (centres undefined) the results were TGFb SMAD3 inh 8.6%, ATXN2 expr inh 0.8%, TDP1 cell CPT 2.6%, HepG2 viability -0.9%, ATXN viability inactive and TDP1 cell noCPT -2.8%.
C[C@@H](c1ccccc1)N1C[C@H](COCc2ccccc2)Oc2cc(N3CCC[C@H]3C(N)=O)ccc2S1(=O)=O was read as ATXN2 expr inh 4.0%, TDP1 cell CPT inconclusive, ATXN viability inconclusive and TDP1 cell noCPT inconclusive.
Cc1ccc(S(=O)(=O)N2CCCCC2)cc1C(=O)OCC(=O)NC(=O)NC12CC3CC(CC(C3)C1)C2 was read as TGFb SMAD3 inh -17.1%, ATXN2 expr inh -4.1%, TDP1 cell CPT -0.4%, HepG2 viability -13.0%, ATXN viability inactive and TDP1 cell noCPT -27.7%.
For O=C(CN1C(=O)NC2(CCCC2)C1=O)N1CCN(c2ccc(C(F)(F)F)cc2[N+](=O)[O-])CC1 the results were TGFb SMAD3 inh -8.0%, ATXN2 expr inh -20.3%, TDP1 cell CPT 13µM*, HepG2 viability -8.8%, ATXN viability inactive and TDP1 cell noCPT 8.2µM*.
Screening Cc1sc(NC(=O)c2ccco2)c(C(c2cccnc2)N2CCN(C)CC2)c1C (centres undefined) returned TGFb SMAD3 inh -2.3%, ATXN2 expr inh 0.4%, TDP1 cell CPT 20.6µM*, HepG2 viability -10.8%, ATXN viability inactive and TDP1 cell noCPT 11.6µM*.
Screening COc1ccc(NC(=O)CCC(=O)c2cccs2)cc1Cl returned TGFb SMAD3 inh 3.1%, ATXN2 expr inh -3.2%, TDP1 cell CPT 3.7%, HepG2 viability -1.9%, ATXN viability inactive and TDP1 cell noCPT 1.5%.
